The text below walks through data of the supplement of paper PMC8975748.

Structures can show the parent of a compound that is named as a salt.

For this experiment, the system named is Saccharomyces cerevisiae BY4741 SeMeCo community. Nature of the experiment: z-score of subpopulation abundance vs DMSO median, subpopulation auxotrophic for HLM; higher = larger share of this subpopulation than in DMSO controls. The following applies: 10 µM; 24 h; SM minimal medium; subpopulation (auxotrophy): HLM. How it is done:
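Fluorescent four-plasmid SeMeCo (self-establishing metabolically cooperating S. cerevisiae BY4741 community; plasmids pH-mRuby2, pL-mWasabi, pU-eCFP, pM-TagRFP657) was grown 24 h in minimal SM medium with each Selleck FDA-approved drug at 10 µM in 384-well plates. Cells were fixed and imaged by high-content confocal microscopy. For each auxotrophic subpopulation (and the prototroph), a z-score gives the deviation from the DMSO vehicle-control population median.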
Take `CO[C@H]1C[C@@H]2CC[C@@H](C)[C@@](O)(O2)C(=O)C(=O)N2CCCC[C@H]2C(=O)O[C@H]([C@H](C)C[C@@H]2CC[C@@H](OCCO)[C@H](OC)C2)CC(=O)[C@H](C)/C=C(\C)[C@@H](O)[C@@H](OC)C(=O)[C@H](C)C[C@H](C)/C=C/C=C/C=C/1C` [Everolimus (RAD001)]: the “z-score of subpopulation abundance” value was determined as 19.

In the case of `COc1ccc(C2CNC(=O)C2)cc1OC1CCCC1` (stereo not drawn) [S- (+)-Rolipram], the “z-score of subpopulation abundance” value was -0.94.

With `CO/N=C(\C(=O)N[C@@H]1C(=O)N2C(C(=O)O)=CCS[C@H]12)c1csc(N)n1` [Ceftizoxime], the “z-score of subpopulation abundance” value is -0.37.

On to `CCCOc1ccc2[nH]c(NC(=O)OC)nc2c1` [Oxibendazole], for which the “z-score of subpopulation abundance” value was 0.16.

Turning to `NC(=O)c1cn(Cc2c(F)cccc2F)nn1` [Rufinamide], the “z-score of subpopulation abundance” value was found to be 0.38.

Regarding `CCc1nn(CCCN2CCN(c3cccc(Cl)c3)CC2)c(=O)n1CCOc1ccccc1` [Nefazodone hydrochloride], the “z-score of subpopulation abundance” value was 0.6.

As to `CCN1CCN(C(=O)N[C@@H](C(=O)N[C@@H]2C(=O)N3[C@@H]2SC(C)(C)[C@@H]3C(=O)O)c2ccccc2)C(=O)C1=O` [Piperacillin Sodium], the “z-score of subpopulation abundance” value came to 0.59.

Take `C[C@H](NCc1ccc(OCc2cccc(F)c2)cc1)C(N)=O` [Safinamide]: the “z-score of subpopulation abundance” value was 1.35.

For `CCCN[C@H]1CCc2nc(N)sc2C1` [Pramipexole], the “z-score of subpopulation abundance” value was found to be 0.06.

As to `CO[C@H]1C[C@@H]2CC[C@@H](C)[C@@](O)(O2)C(=O)C(=O)N2CCCC[C@H]2C(=O)O[C@H]([C@H](C)C[C@@H]2CC[C@@H](OC(=O)C(C)(CO)CO)[C@H](OC)C2)CC(=O)[C@H](C)/C=C(\C)[C@@H](O)[C@@H](OC)C(=O)[C@H](C)C[C@H](C)/C=C/C=C/C=C/1C`, the “z-score of subpopulation abundance” value stood at 21.4.

As to `C[C@@H](O)[C@H]1C(=O)N2C(C(=O)O)=C(S[C@@H]3CN[C@H](CNS(N)(=O)=O)C3)[C@H](C)[C@H]12` [Doripenem Hydrate], the “z-score of subpopulation abundance” value is -0.78.

Consider `Clc1ccc(C(Cn2ccnc2)OCc2ccc(Sc3ccccc3)cc2)c(Cl)c1` (stereo not given) [Fenticonazole Nitrate], for which the “z-score of subpopulation abundance” value turned out to be 30.4.

On to `C[C@@H](O)[C@H]1C(=O)N2C(C(=O)O)=C([C@H]3CCCO3)S[C@H]12` [Faropenem Sodium], for which the “z-score of subpopulation abundance” value was -0.7.

Turning to `CO/N=C(\C(=O)N[C@@H]1C(=O)N2C(C(=O)O)=C(Cn3ccc(=N)n3CCO)CS[C@H]12)c1csc(N)n1` [Cefoselis Sulfate], the “z-score of subpopulation abundance” value is -1.24.

For the compound `Cc1cc(O)cc(C)c1Cl` [Chloroxylenol], the “z-score of subpopulation abundance” value stood at 0.76.

With `CC1(C)[C@H](C(=O)O)N2C(=O)C[C@H]2S1(=O)=O` [Sulbactam sodium], the “z-score of subpopulation abundance” value was -0.2.

With `O=C1CN(/N=C/c2ccc(-c3ccc([N+](=O)[O-])cc3)o2)C(=O)N1` [Dantrolene sodium], the “z-score of subpopulation abundance” value came to 1.18.

Take `CC[N+](CC)(CC)CCOc1cccc(OCC[N+](CC)(CC)CC)c1OCC[N+](CC)(CC)CC` [Gallamine Triethiodide]: the “z-score of subpopulation abundance” value was -0.27.

Turning to `Oc1c(Cl)cc(Cl)c2cccnc12` [Chloroxine], the “z-score of subpopulation abundance” value stood at 45.7.

Regarding `CC(NCCC(c1ccccc1)c1ccccc1)c1ccccc1` (stereo not given) [Fendiline hydrochloride], the “z-score of subpopulation abundance” value is -0.59.

`CCCN1CCCC[C@H]1C(=O)Nc1c(C)cccc1C` [Ropivacaine HCl]: the “z-score of subpopulation abundance” value is 0.38.

For `COc1cc(N)c(Cl)cc1C(=O)NC1CCN(CCCOc2ccc(F)cc2)CC1OC` (stereo not given) [Cisapride hydrate], the “z-score of subpopulation abundance” value was found to be 0.12.

For `Nc1nc2c(ncn2COC(CO)CO)c(=O)[nH]1` [Ganciclovir], the “z-score of subpopulation abundance” value is -0.21.

Regarding `CN1C(C(=O)Nc2ccccn2)=C(O)c2sc(Cl)cc2S1(=O)=O` [Lornoxicam], the “z-score of subpopulation abundance” value turned out to be 0.08.

On to `CC(C)C(=O)c1c(C(C)C)nn2ccccc12` [Ibudilast], for which the “z-score of subpopulation abundance” value is -0.49.

On to `COc1ccc2c3c1O[C@H]1C[C@@H](O)C=C[C@@]31CCN(C)C2` [Galanthamine HBr], for which the “z-score of subpopulation abundance” value is -0.5.

For `O=C1CN2Cc3c(ccc(Cl)c3Cl)N=C2N1` [Anagrelide HCl], the “z-score of subpopulation abundance” value amounted to 1.02.

In the case of `CCC[C@@H]1C[C@@H](C(=O)N[C@@H]([C@H]2O[C@H](SC)[C@H](O)[C@@H](O)[C@H]2O)[C@@H](C)O)N(C)C1` [Lincomycin HCl], the “z-score of subpopulation abundance” value is -0.77.

Take `CO/N=C(/C(=O)N[C@@H]1C(=O)N2C(C(=O)OCOC(=O)C(C)(C)C)=C(C)CS[C@H]12)c1csc(N)n1` [Cefetamet pivoxil hydrochloride]: the “z-score of subpopulation abundance” value is 1.15.

Consider `CCN(CC)C(=O)N1CCN(C)CC1` [Diethylcarbamazine citrate], for which the “z-score of subpopulation abundance” value stood at 0.15.

Turning to `C=C[C@]1(C)C[C@@H](OC(=O)CSC(C)(C)CNC(=O)[C@H](N)C(C)C)[C@]2(C)[C@H](C)CC[C@]3(CCC(=O)[C@H]32)[C@@H](C)[C@@H]1O` [Valnemulin HCl], the “z-score of subpopulation abundance” value was determined as 0.18.

In the case of `CO[C@@]1(NC(=O)Cc2cccs2)C(=O)N2C(C(=O)O)=C(COC(N)=O)CS[C@@H]21` [Cefoxitin sodium], the “z-score of subpopulation abundance” value is -0.9.

For the compound `CN[C@@H]1[C@@H](O)[C@@H](O[C@@H]2[C@@H](O)[C@H](O[C@H]3OC(CN)=CC[C@H]3N)[C@@H](N)C[C@H]2N)OC[C@]1(C)O` [Sisomicin sulfate], the “z-score of subpopulation abundance” value was determined as 0.84.

Regarding `CC[C@@]1(O)C(=O)OCc2c1cc1n(c2=O)Cc2cc3c(CN(C)C)c(O)ccc3nc2-1` [Topotecan HCl], the “z-score of subpopulation abundance” value is 0.12.

Turning to `Clc1ccc2c(N3CCN(CCCN4CCN(c5ccnc6cc(Cl)ccc56)CC4)CC3)ccnc2c1` [Piperaquine phosphate], the “z-score of subpopulation abundance” value stood at 0.63.

On to `Cc1ncc([N+](=O)[O-])n1CC(O)CCl` (stereo not given) [Ornidazole], for which the “z-score of subpopulation abundance” value is -0.03.

Consider `CO/N=C(\C(=O)N[C@@H]1C(=O)N2C(C(=O)O)=C(CSc3nnnn3C)CS[C@H]12)c1csc(N)n1` [Cefmenoxime hydrochloride], for which the “z-score of subpopulation abundance” value was -0.86.

Regarding `O=C1CCc2cc(OCCCCc3nnnn3C3CCCCC3)ccc2N1` [Cilostazol], the “z-score of subpopulation abundance” value was -0.55.

Regarding `CC(=O)O[C@]1(C(C)=O)CC[C@H]2[C@@H]3C[C@H](C)C4=CC(=O)CC[C@]4(C)[C@H]3CC[C@@]21C` [Medroxyprogesterone acetate], the “z-score of subpopulation abundance” value is -0.12.

In the case of `Cc1cc(NS(=O)(=O)c2ccc(N)cc2)no1` [Sulfamethoxazole sodium], the “z-score of subpopulation abundance” value was -0.73.
